Consider five molecules from PubChem BioAssay (NCATS).

Test [1] in a line: AP1 Signaling Pathway (AID 357; active = well fitted curve in either direction with a large enough effect, not every such curve was filed as active;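 note: ME-180 reporter cells stimulated with EGF at its EC50 level; % is set by controls: 0 for no effect and ±100 for the full control effect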). Put shortly: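 In this screen, ME-180 cells in Opti-MEM with 0.5% dialyzed FBS received EC50 EGF and compound titrations for 5 h. AP-1 reporter beta-lactamase was detected via CCF4 ratio, giving AC50 for positive and negative modulators.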
Test [2] deals with Cytochrome P450 1A2 (Homo sapiens) (UniProt P05177). The test can be described thus: p450-cyp1a2 (AID 410; calls by dose curve;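 note: -100% = full effect of reference inhibitor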). Put shortly: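 Luminescent readout of luciferin formed from Luciferin-ME by human CYP1A2; data normalized against complete inhibition by 57 uM furafylline. Enzyme 20nM, substrate 100uM at Km, 100mM KPO4 buffer, 60 min reaction at room temperature.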
Chain of Cytochrome P450 1A2 (Homo sapiens) (P05177 whole entry, looked up): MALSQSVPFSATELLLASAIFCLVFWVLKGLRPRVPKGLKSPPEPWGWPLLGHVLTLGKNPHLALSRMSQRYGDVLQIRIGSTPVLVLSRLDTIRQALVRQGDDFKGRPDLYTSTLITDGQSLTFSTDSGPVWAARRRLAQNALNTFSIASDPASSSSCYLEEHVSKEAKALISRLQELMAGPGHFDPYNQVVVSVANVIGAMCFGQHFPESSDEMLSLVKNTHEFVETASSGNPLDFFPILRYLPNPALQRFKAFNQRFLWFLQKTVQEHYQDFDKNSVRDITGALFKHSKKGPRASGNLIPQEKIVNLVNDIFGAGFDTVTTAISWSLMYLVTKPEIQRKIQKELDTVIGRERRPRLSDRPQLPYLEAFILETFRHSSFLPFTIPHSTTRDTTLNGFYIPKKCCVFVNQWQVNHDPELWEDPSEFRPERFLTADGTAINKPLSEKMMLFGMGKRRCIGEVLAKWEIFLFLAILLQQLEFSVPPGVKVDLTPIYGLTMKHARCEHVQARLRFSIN
Test [3] in a line: NFAT Signaling Pathway (AID 444; active = well fitted curve in either direction with a large enough effect, not every such curve was filed as active;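 note: carbachol stimulus at about its EC50 of 1 µM final; % is set by controls: 0 for no effect and ±100 for the full control effect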). Conditions: Jurkat NFAT-bla M1, carbachol, beta-lactamase ratio, 5 h; at 17.2 µM (top of the series) unless noted. Put shortly:
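Jurkat cells carrying an NFAT-driven β-lactamase reporter and co-transfected muscarinic M1 receptor were treated with compound plus carbachol (1 uM final, an EC50 level) for 5 h at 37 °C. CCF4 loading followed for 1 h at RT; 460/530 nm ratio gave %activity.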

Test [4] in a line: Stat Signaling Pathway (AID 446; active = well fitted curve in either direction with a large enough effect, not every such curve was filed as active;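 note: ME-180 cervical cancer cells given 40 pM IL-6 alongside compound; SIE-controlled beta-lactamase reporter measured as 460/530 nm FRET emission ratio; % is set by controls: 0 for no effect and ±100 for the full control effect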). Put shortly: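 ME-180 SIE-bla cells; overnight plating; cpd + IL-6 40 pM, 5 h, 37 C; LiveBLAzer 2.5 h RT; 460/530 nm emission ratio. Normalized to 300 pM IL-6 and 125 nM JAK inhibitor controls.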
The target in test [5] is Glucocorticoid receptor (Homo sapiens) (UniProt P04150). Kind of test: GR-GFP Redistribution (AID 450;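 active = compounds whose dose series gives a full or clear partial fitted curve of increased nuclear translocation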; note: potency is the fitted concentration of half-maximal effect). Conditions: U2OS GR-GFP nuclear translocation, laser cytometry, 2 h.
Chain of Glucocorticoid receptor (Homo sapiens) (P04150 whole entry, looked up): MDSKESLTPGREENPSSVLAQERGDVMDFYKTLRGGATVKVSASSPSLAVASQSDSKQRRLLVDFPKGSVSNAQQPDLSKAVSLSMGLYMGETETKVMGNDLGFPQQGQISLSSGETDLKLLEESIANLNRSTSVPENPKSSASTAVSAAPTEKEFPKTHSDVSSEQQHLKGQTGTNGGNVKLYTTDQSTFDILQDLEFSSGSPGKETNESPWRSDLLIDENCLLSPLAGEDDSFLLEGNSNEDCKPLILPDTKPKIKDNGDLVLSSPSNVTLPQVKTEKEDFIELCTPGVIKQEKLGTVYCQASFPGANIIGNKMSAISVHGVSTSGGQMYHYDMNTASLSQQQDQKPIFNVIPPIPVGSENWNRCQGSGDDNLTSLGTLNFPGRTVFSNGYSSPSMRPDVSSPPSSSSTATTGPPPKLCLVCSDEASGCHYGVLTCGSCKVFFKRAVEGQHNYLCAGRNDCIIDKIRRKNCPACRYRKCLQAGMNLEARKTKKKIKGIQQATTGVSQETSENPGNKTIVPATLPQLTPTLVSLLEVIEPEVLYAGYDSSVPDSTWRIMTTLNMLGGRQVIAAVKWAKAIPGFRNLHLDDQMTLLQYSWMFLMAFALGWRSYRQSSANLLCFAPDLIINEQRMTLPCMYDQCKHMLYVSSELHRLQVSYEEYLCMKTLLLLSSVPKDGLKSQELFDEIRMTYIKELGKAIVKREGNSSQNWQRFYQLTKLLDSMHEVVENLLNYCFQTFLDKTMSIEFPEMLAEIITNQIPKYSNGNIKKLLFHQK
The target is the same in test [6]. Kind of test: GR-EFC Redistribution (AID 451; calls by dose curve; note: potency is the fitted concentration of half-maximal effect). The note with it: CHO-K1 GR-EFC translocation, beta-gal luminescence, 2 h. In short, it runs like this:
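CHO-K1 cells stably expressing nuclear-localized β-gal enzyme acceptor and GR fused C-terminally to the enzyme donor fragment; ligand-driven nuclear translocation restores β-gal by complementation. Compounds titrated up to 46 uM final, 2 h at 37 °C; luminescence read.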

In test [7] the target is Mitogen-activated protein kinase 10 (Mus musculus) (UniProt Q61831). The test can be described thus: JNK3 AlphaScreen Assay (AID 530; active = well fitted curve in either direction with a large enough effect, not every such curve was filed as active;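 note: kinase came from lysate of stimulated human HepG2 cells; signal reports phosphorylation of biotinylated GST-cJun 1-79 at Ser73 with 10 µM ATP; % is set by controls: 0 for no effect and ±100 for the full control effect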). In short, it runs like this:
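Inhibitors reduce antibody binding to phosphorylated biotin-cJun, lowering AlphaScreen luminescence. Lysates from HepG2 cells pre-activated by IL-1beta plus TNF-alpha supplied JNK3; compounds were titrated.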
Background: Alpha assays give light when donor and acceptor beads are brought close together.

Test [8] addresses 3',5'-cyclic-AMP phosphodiesterase 4B (Homo sapiens) (UniProt Q07343). Kind of test: qHTS Assay for Inhibitors of PDE-IV (AID 607; active = well fitted activation curve with a large enough effect in the main read-out, with a control signal flat, not every such curve was filed as active; note: % of control where 0% means no effect). Put shortly: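 ACTOne HEK293 cells carry a modified cAMP-gated CNG channel and express endogenous PDE4; plated 1000 cells/well, compounds up to 22.9 uM final. Membrane-potential dye fluorescence (ex 535/em 590) was read; parental cells received 10 uM forskolin + 100 uM RO 20-1724.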
(In general: In qHTS, concentration-response curves come from the screen itself.)

A short description of test [9]: qHTS Assay for Lipid Storage Modulators (AID 1519; calls by dose curve). The note with it: Drosophila S3 cells, BODIPY lipid droplet/cell ratio, laser cytometry, cells loaded with oleic acid; for activity change, negative = inhibition: at 25.7 µM (top of the series). Put shortly:
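Cells seeded at 5,000 per well were treated with compounds over a concentration series and loaded with oleic acid (400 uM, as added). Lipid droplet fluorescence (488 nm excitation, 500-530 nm channel) was read by laser-scanning cytometry and normalized to 20 uM Triacsin C.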

Test [10] addresses Luciferin 4-monooxygenase (Photinus pyralis) (UniProt P08659). Kind of test: Biochemical firefly luciferase enzyme assay for NPC (AID 624030).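 Note: purified P. pyralis luciferase at 10 nM with luciferin and ATP substrate; 0% = DMSO and -100% = full luciferase inhibition by PTC124 control; nearly all actives have a fitted effect of over 70% in size.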 Put shortly:
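Counter-screen for direct inhibition of the luciferase enzyme by approved-drug library compounds, run at 10 nM enzyme in 50 mM Tris acetate (final). Luminescence was read within 5 min of enzyme-buffer addition and normalized to PTC124 versus DMSO (0%).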

A short description of test [11]: S16 Schwann cell viability assay (CellTiter-Glo assay) (AID 624031).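 Note: plate controls were DMSO-treated cells for no effect and cell-free wells for full effect; nearly all actives have a fitted effect of over 70% in size.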 Put shortly: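 This viability control uses native rat S16 Schwann cells grown in DMEM plus 10% FBS. After a 24 h compound treatment at 37 °C, CellTiter-Glo luminescence reports ATP content, scaled against DMSO-treated and cell-free wells.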
Background: ATP-based viability assays read luminescence as a measure of living cells.

The nature of test [12]: qHTS profiling for inhibitors of Plasmodium falciparum proliferation (AID 504749).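 For activity, negative = inhibition: 0% = DMSO vehicle and full inhibition = artemisinin control.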 Note: nearly all actives have a fitted effect of over 60% in size. Note: potency is the fitted concentration of half-maximal effect. The note with it: P. falciparum in erythrocytes, SYBR Green DNA, 72 h, at 12.8 µM (top of the series). Put shortly:
(§1)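 Parasite proliferation within erythrocytes, 72 h exposure. Endpoint: SYBR Green I fluorescence after overnight lysis at room temperature. Controls: 0.29 uM artemisinin, DMSO.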

Another test deals with C2A. The description is as above. Conditions: P. falciparum in erythrocytes, SYBR Green DNA, 72 h; series mostly up to 12.8 µM. In short, it runs like this: as §1
Another test relates to CP191. The description is as above. The note with it: P. falciparum in erythrocytes, SYBR Green DNA, 72 h; series mostly up to 12.8 µM. Put shortly: as §1
Another test relates to CP256. Described as above. The note with it: P. falciparum in erythrocytes, SYBR Green DNA, 72 h; series mostly up to 12.8 µM. In short, it runs like this: as §1
The next test deals with CP262. Described as above. The note with it: P. falciparum in erythrocytes, SYBR Green DNA, 72 h; series mostly up to 12.8 µM. Put shortly: as §1
For a further test, the system named is CP268. The description is as above. Conditions: P. falciparum in erythrocytes, SYBR Green DNA, 72 h; series mostly up to 12.8 µM. In short, it runs like this:
as §1

For another test, the system named is JCK. The test is described as above. The note with it: P. falciparum in erythrocytes, SYBR Green DNA, 72 h; series mostly up to 12.8 µM. Put shortly: as §1
In another test the test system is SC27B. The description is as above. Conditions: P. falciparum in erythrocytes, SYBR Green DNA, 72 h; series mostly up to 12.8 µM. Put shortly:
as §1

Test [13] deals with Ubiquitin carboxyl-terminal hydrolase 1 (Homo sapiens) (UniProt O94782). Kind of test: Inhibitors of USP1/UAF1: Pilot qHTS (AID 504865).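 Note: rhodamine fluorescence freed from ubiquitin-rhodamine substrate followed over time; top concentration of the series differs between compounds; % is set by controls: 0 for no effect and ±100 for the full control effect; nearly all actives have a fitted effect of over 35% in size.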 In short, it runs like this: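 Enzyme-free wells gave the negative control, while test wells held 1nM USP1/UAF1 preincubated with compound for 15 min at room temperature. Ub-Rho at 150nM final started the reaction, and fluorescence at 480/540 nm was recorded kinetically.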
Chain of Ubiquitin carboxyl-terminal hydrolase 1 (Homo sapiens) (O94782 whole entry, looked up): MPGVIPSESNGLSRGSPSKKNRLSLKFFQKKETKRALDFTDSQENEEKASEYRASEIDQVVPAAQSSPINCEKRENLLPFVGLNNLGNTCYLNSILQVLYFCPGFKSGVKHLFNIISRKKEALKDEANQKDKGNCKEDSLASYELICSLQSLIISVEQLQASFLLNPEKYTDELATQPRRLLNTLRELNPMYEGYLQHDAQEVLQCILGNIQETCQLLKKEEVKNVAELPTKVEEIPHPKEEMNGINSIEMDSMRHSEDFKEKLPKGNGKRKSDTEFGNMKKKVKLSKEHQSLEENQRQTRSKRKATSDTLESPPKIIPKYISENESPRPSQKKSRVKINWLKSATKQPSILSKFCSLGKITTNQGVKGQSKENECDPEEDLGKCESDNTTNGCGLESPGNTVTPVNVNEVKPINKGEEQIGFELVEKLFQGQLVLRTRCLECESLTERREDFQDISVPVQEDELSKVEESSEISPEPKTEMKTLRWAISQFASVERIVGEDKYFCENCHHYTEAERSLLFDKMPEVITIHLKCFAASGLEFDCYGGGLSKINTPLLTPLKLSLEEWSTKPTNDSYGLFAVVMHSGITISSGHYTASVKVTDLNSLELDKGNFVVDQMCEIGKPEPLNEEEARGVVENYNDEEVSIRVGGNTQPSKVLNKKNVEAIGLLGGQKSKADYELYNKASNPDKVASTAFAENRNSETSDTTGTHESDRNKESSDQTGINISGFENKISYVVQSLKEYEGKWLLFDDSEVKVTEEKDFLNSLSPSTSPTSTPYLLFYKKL

The mark [14] stands for this setting: measured here: cell count channel max response.
[15] abbreviates: measured here: lipid channel max response.

Results filed as inconclusive are left out. Active and inactive are the calls of the source. Unless noted, calls come from the whole dose curve; as a rule, active = well fitted curve in the direction sought with a large enough effect; inconclusive = small, poorly fitted or top-dose-only effect, or another doubt; inactive = no such curve, though single readings can be large; an effect the other way counts as inactive or inconclusive.

Chain of Luciferin 4-monooxygenase (Photinus pyralis) (P08659 whole entry, looked up): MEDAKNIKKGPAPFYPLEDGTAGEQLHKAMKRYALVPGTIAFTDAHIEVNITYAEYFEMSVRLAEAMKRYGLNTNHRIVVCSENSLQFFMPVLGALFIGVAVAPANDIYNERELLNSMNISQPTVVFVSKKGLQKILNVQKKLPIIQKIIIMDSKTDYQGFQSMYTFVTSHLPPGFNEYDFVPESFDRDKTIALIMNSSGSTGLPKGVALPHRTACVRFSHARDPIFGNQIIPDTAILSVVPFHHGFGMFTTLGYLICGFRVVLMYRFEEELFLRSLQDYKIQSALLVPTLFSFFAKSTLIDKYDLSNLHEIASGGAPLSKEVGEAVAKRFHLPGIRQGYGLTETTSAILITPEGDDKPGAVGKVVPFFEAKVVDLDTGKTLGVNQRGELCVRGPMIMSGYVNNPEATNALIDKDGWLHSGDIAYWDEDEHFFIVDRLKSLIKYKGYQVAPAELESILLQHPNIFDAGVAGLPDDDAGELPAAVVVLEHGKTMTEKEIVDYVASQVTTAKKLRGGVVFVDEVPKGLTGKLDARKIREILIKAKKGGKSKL
Chain of 3',5'-cyclic-AMP phosphodiesterase 4B (Homo sapiens) (Q07343 whole entry, looked up): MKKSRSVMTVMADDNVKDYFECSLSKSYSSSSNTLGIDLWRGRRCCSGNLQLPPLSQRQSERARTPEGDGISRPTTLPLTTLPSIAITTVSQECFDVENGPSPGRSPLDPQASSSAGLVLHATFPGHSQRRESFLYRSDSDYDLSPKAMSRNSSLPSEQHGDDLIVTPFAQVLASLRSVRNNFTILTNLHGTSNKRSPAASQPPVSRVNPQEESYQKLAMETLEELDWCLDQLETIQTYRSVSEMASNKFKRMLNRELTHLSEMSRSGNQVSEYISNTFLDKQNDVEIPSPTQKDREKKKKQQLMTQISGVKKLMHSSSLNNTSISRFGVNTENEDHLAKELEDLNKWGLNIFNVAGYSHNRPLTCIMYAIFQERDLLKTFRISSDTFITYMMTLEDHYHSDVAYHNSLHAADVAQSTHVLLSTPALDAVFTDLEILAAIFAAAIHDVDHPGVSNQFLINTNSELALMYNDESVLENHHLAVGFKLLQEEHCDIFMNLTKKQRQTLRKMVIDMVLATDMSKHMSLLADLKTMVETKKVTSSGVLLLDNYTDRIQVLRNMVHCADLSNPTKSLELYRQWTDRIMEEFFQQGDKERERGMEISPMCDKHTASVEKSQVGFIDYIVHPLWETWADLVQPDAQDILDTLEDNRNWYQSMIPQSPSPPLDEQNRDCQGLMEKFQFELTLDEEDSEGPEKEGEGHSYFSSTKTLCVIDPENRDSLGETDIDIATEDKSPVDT

Regarding `CC(=O)O[C@]1(C(C)=O)CC[C@@H]2[C@@H]3C=C(C)C4=CC(=O)CC[C@@]4(C)[C@H]3CC[C@]21C`, the outcome in test [1], in test [4], in test [8] and in [11] was inactive. Moreover, the Potency entry (in [2]; in test [7]; in test [10]; in the test on C2A; in the test with CP191; in the test on CP256) was “inactive” each time. Moreover, the Potency result in the test on CP262, with CP268, in the test with JCK and with SC27B was “inactive” each time. Besides, the figures for the activity change, negative = inhibition in test [3] and in [9] were -7.69% (inactive) and -3.56% (inactive), respectively. Also, the Potency in [5] is 0.00312 µM (active); in test [6], 0.0557 µM (active). Further, the max response in [9] (setting [14]) is -20.2%; in test [9] (setting [15]) it was -22%. In addition, the activity, negative = inhibition in test [12] (parasite line A) is -0.563% (inactive); in [12] (parasite line B), 2.77% (inactive).

Consider `CO[C@H]1[C@H](O[C@H]2O[C@@H](C)[C@@H](O[C@@H]3C[C@](C)(O)[C@H](OC(=O)CC(C)C)[C@H](C)O3)[C@@H](N(C)C)[C@@H]2O)[C@@H](CC=O)C[C@@H](C)[C@@H](O)/C=C\C=C/C[C@@H](C)OC(=O)C[C@H]1OC(C)=O`, for which the outcome in test [1], in test [4] and in test [11] was inactive. Besides, the Potency result (in test [2]; in [7]; in test [10]; in the test with JCK; in the test on SC27B) was “inactive” each time. In addition, the activity change, negative = inhibition in test [3] was -0.256% (inactive); in test [9], -3.13% (inactive). The Potency in test [5] was > 20.6 µM (inactive); in test [6] it was > 20.6 µM (inactive); with CP256 it was 2 µM (active); in the test with CP262, 2.28 µM (active). The max response in [9] (setting [14]) was -10.5%; in test [9] (setting [15]) it was -14%.

As to `CO[C@]1(NC(=O)C2SC(=C(C(N)=O)C(=O)O)S2)C(=O)N2C(C(=O)O)=C(CSc3nnnn3C)CS[C@H]21` (some centres undefined), the call in [1], in [4], in [8] and in [11] was inactive. Further, the Potency entry (in test [2]; in test [7]; in [10]; in the test with C2A; in the test on CP191; in the test with CP256) was “inactive” in each case. Moreover, the Potency result in the test on CP262, in the test with CP268, with JCK and in the test with SC27B was “inactive” each time. For the same molecule, the activity change, negative = inhibition in test [3] is 13.4% (inactive); in [9] it was 0.935% (inactive). Further, the Potency in test [5] and in [6] was > 20.6 µM (inactive) each time. In addition, the figures for the max response in test [9] (setting [14]) and in test [9] (setting [15]) were 0.185% and 1.63%, respectively. Moreover, the results for the activity, negative = inhibition in test [12] (parasite line A) and in test [12] (parasite line B) were -5.23% (inactive) and -0.327% (inactive), respectively.

For `C=CCN1C(=CCO)[C@H]2C[C@H]3[C@@H]1CC[C@@]31c3ccccc3N3C=C4[C@@H]5N(/C=C/2[C@H]31)c1ccccc1[C@]51CC[C@H]2[C@H]1C[C@@H]4/C(=C/CO)N2CC=C`, the molecule was classed as inactive in test [1], in test [4], in test [8] and in [11]. In addition, the Potency entry (in [2]; in [7]; in test [10]; in the test with C2A; with CP191; with CP256) was “inactive” throughout. In addition, the Potency entry in the test with CP262, in the test on CP268, in the test on JCK and in the test on SC27B was “inactive” in each case. Besides, the activity change, negative = inhibition in [3] was -23.2% (inactive); in test [9] it was 0.271% (inactive). For the same molecule, the Potency in test [5] and in [6] was > 20.6 µM (inactive) each time. Further, the values for the max response in test [9] (setting [14]) and in test [9] (setting [15]) were -16.1% and -15.8%, respectively. Further, the figures for the activity, negative = inhibition in [12] (parasite line A) and in test [12] (parasite line B) were 1.83% (inactive) and 0.223% (inactive), respectively.

As for `OC[C@@H](O)CN1CCN(c2ccccc2)CC1`, the molecule was called inactive in test [1], in test [4] and in [8]. Besides, the Potency result in test [2], in test [7] and in test [13] was “inactive” in each case. Moreover, the activity change, negative = inhibition is 3.85% (inactive) in test [3] and 0.251% (inactive) in test [9]. Moreover, the Potency in [5] and in test [6] was > 20.6 µM (inactive) throughout. For the same molecule, the max response is -9.92% in test [9] (setting [14]) and -7.93% in test [9] (setting [15]).
